Only some compounds are listed: those with a hit (about 7.6% of all), similar ones and a draw of the others.
HCV NS3h FP: hepatitis C NS3 helicase inhibition, primary screen | 1.6% of 16,000 active | NS3h Cy5-dT15 DNA binding, fluorescence polarization | inhibition, % at 100 µM;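 active = inhibition above the average over every tested compound plus 3 SD, cut at about 40% in these data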
Cy5 interf NS3h: enhances or quenches Cy5 fluorescence in NS3h assay. Cy5-dT15 DNA with NS3h, fluorescence interference; actives lie on both sides; signal over control mean, under 1 quenches. fluorescence interference ratio at 100 µM. 6% of 16,000 active. AID 720488;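 active = compound fluorescence over control fluorescence at most 0.8, a quencher, or at least a set upper limit, an enhancer; inactive = ratio between 0.8 and the set upper limit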
Starred values were filed as active, the others as inactive.

SMILES | HCV NS3h FP | Cy5 interf NS3h
CS(=O)(=O)N(CC(=O)O)c1ccc(Cl)cc1 | 4 | 1.1
Cc1ccc(N2C(=O)CC(NCCc3ccccc3)C2=O)cc1 (stereo not given) | 12 | 0.98
CCOc1ccccc1NC(=O)CSc1nnc(C)s1 | 0 | 0.68*
O=C(COc1ccc(Cl)cc1)Nc1cc([N+](=O)[O-])ccc1F | 10 | 0.88
NC1=NC(=O)/C(=C\c2ccccc2Cl)S1 | 8 | 1.1
C#Cc1cccc(NC(=O)c2cccc(N3C(=O)c4ccc(Oc5cccc([N+](=O)[O-])c5)cc4C3=O)c2)c1 | 3 | 1
O=c1oc(-c2cccs2)nc2sc3c(c12)CCCCC3 | -3 | 0.97
COCCCNC(=O)COc1cccc(C)c1 | 1 | 1
CCOc1ccc(NC2(c3ccccc3)C(=O)c3ccccc3C2=O)cc1 | 20 | 1.1
COc1cc(Cl)cc(/C=C2\SC(=S)N(C)C2=O)c1O | 6 | 0.94
Cc1ccc2nsnc2c1NC(=O)COc1ccc([N+](=O)[O-])cc1 | 22 | 0.86
COc1ccc(Cl)cc1NC(=O)C1=C(C)NC(=O)NC1c1ccc([N+](=O)[O-])cc1 (stereo not given) | 2 | 0.96
O=[N+]([O-])c1ccc(N2CCNCC2)cc1Sc1cccc2cccnc12 | 2 | 0.75*
CCOc1cc(C(=O)Nc2ccc(F)cc2)cc(OCC)c1OCC | 17 | 0.71*
COc1cc(CC(=O)O)c([N+](=O)[O-])cc1OC | -3 | 0.65*
O=C1C(Cl)=CC(=NS(=O)(=O)c2ccccc2)C=C1Br | 32 | 0.66*
CC(C)CNC(=O)/C(=C/c1ccc(F)cc1)NC(=O)c1ccccc1 | 12 | 0.95
COc1cc(/C=C2\NC(=S)NC2=O)ccc1Oc1ccc([N+](=O)[O-])cn1 | 12 | 0.83
COc1cc(/C=C2\SC(N)=NC2=O)c([N+](=O)[O-])cc1OC | -15 | 0.77*
C=CCOc1c(Br)cc(/C=C2\C(=O)NC(=O)N(c3ccc(Cl)cc3)C2=O)cc1OC | 16 | 1.1
C=CCSC1=C(C#N)C2(CCCCC2)C(C#N)C(=O)N1 (stereo not given) | 3 | 1
Cc1cc(C)c(S(=O)(=O)Nc2cc([N+](=O)[O-])ccc2C)c(C)c1 | 16 | 1
CCc1cc(=O)oc2cc(C)cc(OCC(=O)c3ccccc3)c12 | -4 | 1.3*
CCN(CC)c1ccc(NC(=O)c2cccc(Cl)c2Cl)cc1 | 7 | 1.1
CC(O)C(=O)NS(=O)(=O)c1ccccc1 (stereo not given) | 8 | 0.93
SMILES | HCV NS3h FP | Cy5 interf NS3h
COC(=O)c1c(C)oc2ccc(OCc3ccc([N+](=O)[O-])cc3)cc12 | -4 | 1
COC(=O)c1c(C)oc2ccc(OCc3cccc(F)c3)cc12 | 14 | 0.92
CCOc1ccccc1N1C(=O)NC(=O)/C(=C/C=C/c2ccco2)C1=O | 43* | 1.2
Cc1cccc(N2C(=O)NC(=O)/C(=C\c3ccc(OCc4cccc(C(=O)O)c4)cc3)C2=O)c1 | 16 | 1.3*
CCOc1ccc(C(=O)Nc2ccc(N3CCOCC3)cc2)cc1Cl | 4 | 0.98
Ic1cccc(/C=N\n2cnnc2)c1 | 0 | 1
CCOC(=O)c1c(NC(=O)c2ccccc2)sc2c1CCC/C2=N\O | -5 | 1
CCOc1ccc(N2C(=O)NC(=O)/C(=C\c3ccc(-c4ccc([N+](=O)[O-])cc4OC)o3)C2=O)cc1 | 22 | 1
COc1ccc(/C(N)=N\OC(=O)c2ccccc2F)cc1 | 5 | 1
CC(=O)Nc1ccc(S(=O)(=O)N2CCN(Cc3ccccc3)CC2)cc1 | 5 | 1.1
O=C(NC(CO)C(O)c1ccc([N+](=O)[O-])cc1)c1ccc2ccccc2n1 (stereo not given) | 0 | 0.62*
COCC(O)CN1CCN(c2ccc([N+](=O)[O-])cc2Cl)CC1 (stereo not given) | -13 | 0.99
COc1ccc(OC)c(C2NC(=S)NC(C)=C2C(=O)Nc2cccc(Cl)c2)c1 (stereo not given) | 9 | 0.95
Cc1ccc(N2C(=O)CC(NCc3cccnc3)C2=O)cc1 (stereo not given) | 8 | 1.3*
Cc1ccc(OCCNC(=O)Cc2cccc3ccccc23)cc1 | 12 | 0.97
COc1ccccc1CNC(=O)C(=O)Nc1cc(C)ccc1C | 11 | 0.97
COc1ccc(/C=C2\C(=O)NC(=O)N(c3cc(C)cc(C)c3)C2=O)cc1 | 21 | 1.1
COc1ccc(N(CC(=O)Nc2ccc(C)c(C)c2)S(C)(=O)=O)cc1 | 10 | 1.2*
CC1CCN(C(=O)c2ccccc2)CC1 | -2 | 0.68*
CC(C)(C)NC(=O)c1nn2c(C(F)(F)F)cc(-c3ccccc3)nc2c1Br | 6 | 0.64*
COc1ccccc1/C=C1\SC(=S)N(c2ccc(F)cc2)C1=O | -1 | 1

Bioassay records deposited in PubChem BioAssay by Milwaukee Institute for Drug Discovery.
